Experimental findings from PubChem BioAssay (NCATS) are described below.

Each structure is given as a SMILES string. Results filed as inconclusive are left out. A number with no mark means an inactive call. Calls of active or inactive are those of the source. Calls follow the shape of the dose curve; as a rule, active = well fitted curve in the direction sought with a large enough effect; inconclusive = small, poorly fitted or top-dose-only effect, or another doubt; inactive = no such curve, though single readings can be large; an effect the other way counts as inactive or inconclusive.

Assay [1] addresses Rap guanine nucleotide exchange factor 3 (Homo sapiens) (UniProt O95398). In words: Confirmatory qHTS for agonist of cAMP-regulated guanine nucleotide exchange factor 3 (EPAC1) (AID 1645881;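 also: EPAC1 catalysed release of BODIPY-GDP from Rap1B seen as fluorescence loss; 100% = effect of cAMP agonist control; nearly all actives have a fitted effect of over 75% in size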). (In general: Quantitative high-throughput screening tests each substance at several concentrations.)
Assay [2] addresses Rap guanine nucleotide exchange factor 4 (Homo sapiens) (UniProt Q8WZA2). In words: Confirmatory qHTS for agonist of cAMP-regulated guanine nucleotide exchange factor 4 (EPAC2) (AID 1645884).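 Also: nucleotide exchange releases bodipy-GDP from Rap1 and this lowers its fluorescence; % is scaled to controls: 0 for no effect and ±100 for the full control effect; nearly all actives have a fitted effect of over 65% in size.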
The target is the same in assay [3]. In words: Confirmatory qHTS for antagonist of cAMP-regulated guanine nucleotide exchange factor 4 (EPAC2) (AID 1645885). Also: nearly all actives have a fitted effect of over 25% in size. Also: potency is read from the fitted curve at half-maximal effect. As to activity change, negative = inhibition: % is scaled to controls: 0 for no effect and ±100 for the full control effect.
Assay [4] has as its target Rap guanine nucleotide exchange factor 3 (Homo sapiens) (UniProt O95398). In words: Counterscreen qHTS for antagonist of cAMP-regulated guanine nucleotide exchange factor 3 (EPAC1) (AID 1645888).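 Also: fluorescence loss as bound BODIPY-GDP is released from Rap1B; % of control where 0% means no effect.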 The method, boiled down:
(§1)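 Rap1B–BODIPY-GDP (250 nM) with 50 uM GDP; compounds pin-transferred to 9.74 nM–152 uM final (activator) or from 7.32 nM upwards (inhibitor). Fluorescence Ex/Em 480/540 nm read at 5 and 30 min, then after adding cAMP or buffer, at room temperature.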
Background: A counterscreen serves to expose hits that act by an unwanted route or on another target.

Assay [5] has the same target. In words: Counterscreen qHTS for agonist of cAMP-regulated guanine nucleotide exchange factor 3 (EPAC1) (AID 1645889). Also: % of control where 0% means no effect; nearly all actives have a fitted effect of over 40% in size. The method, boiled down: as §1

Sequence of Rap guanine nucleotide exchange factor 3 (Homo sapiens) (O95398 whole entry, looked up): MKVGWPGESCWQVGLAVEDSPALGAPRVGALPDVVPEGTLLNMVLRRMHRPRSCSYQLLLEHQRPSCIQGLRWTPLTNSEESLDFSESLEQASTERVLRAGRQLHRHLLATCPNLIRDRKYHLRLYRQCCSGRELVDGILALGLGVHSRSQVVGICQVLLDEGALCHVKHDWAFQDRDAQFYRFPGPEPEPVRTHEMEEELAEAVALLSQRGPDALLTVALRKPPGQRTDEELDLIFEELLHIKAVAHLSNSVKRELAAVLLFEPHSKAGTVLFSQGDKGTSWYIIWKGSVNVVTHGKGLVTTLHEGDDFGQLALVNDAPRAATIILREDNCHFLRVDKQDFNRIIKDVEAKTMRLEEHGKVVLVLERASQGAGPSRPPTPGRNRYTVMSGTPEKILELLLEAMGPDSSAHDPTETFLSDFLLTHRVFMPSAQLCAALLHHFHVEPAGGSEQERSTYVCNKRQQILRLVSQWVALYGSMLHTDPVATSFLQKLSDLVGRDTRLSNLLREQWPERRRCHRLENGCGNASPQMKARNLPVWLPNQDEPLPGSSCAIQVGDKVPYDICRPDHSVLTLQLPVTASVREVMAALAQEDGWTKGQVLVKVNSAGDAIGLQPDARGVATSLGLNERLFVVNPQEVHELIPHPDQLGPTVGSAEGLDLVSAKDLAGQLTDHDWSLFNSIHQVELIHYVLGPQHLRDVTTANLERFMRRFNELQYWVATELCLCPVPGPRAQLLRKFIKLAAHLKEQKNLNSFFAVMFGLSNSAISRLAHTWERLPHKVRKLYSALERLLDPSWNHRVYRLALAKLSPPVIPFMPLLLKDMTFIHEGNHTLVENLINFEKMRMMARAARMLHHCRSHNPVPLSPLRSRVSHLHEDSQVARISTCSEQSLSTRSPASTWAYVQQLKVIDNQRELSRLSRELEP
Sequence of Rap guanine nucleotide exchange factor 4 (Homo sapiens) (Q8WZA2 whole entry, looked up): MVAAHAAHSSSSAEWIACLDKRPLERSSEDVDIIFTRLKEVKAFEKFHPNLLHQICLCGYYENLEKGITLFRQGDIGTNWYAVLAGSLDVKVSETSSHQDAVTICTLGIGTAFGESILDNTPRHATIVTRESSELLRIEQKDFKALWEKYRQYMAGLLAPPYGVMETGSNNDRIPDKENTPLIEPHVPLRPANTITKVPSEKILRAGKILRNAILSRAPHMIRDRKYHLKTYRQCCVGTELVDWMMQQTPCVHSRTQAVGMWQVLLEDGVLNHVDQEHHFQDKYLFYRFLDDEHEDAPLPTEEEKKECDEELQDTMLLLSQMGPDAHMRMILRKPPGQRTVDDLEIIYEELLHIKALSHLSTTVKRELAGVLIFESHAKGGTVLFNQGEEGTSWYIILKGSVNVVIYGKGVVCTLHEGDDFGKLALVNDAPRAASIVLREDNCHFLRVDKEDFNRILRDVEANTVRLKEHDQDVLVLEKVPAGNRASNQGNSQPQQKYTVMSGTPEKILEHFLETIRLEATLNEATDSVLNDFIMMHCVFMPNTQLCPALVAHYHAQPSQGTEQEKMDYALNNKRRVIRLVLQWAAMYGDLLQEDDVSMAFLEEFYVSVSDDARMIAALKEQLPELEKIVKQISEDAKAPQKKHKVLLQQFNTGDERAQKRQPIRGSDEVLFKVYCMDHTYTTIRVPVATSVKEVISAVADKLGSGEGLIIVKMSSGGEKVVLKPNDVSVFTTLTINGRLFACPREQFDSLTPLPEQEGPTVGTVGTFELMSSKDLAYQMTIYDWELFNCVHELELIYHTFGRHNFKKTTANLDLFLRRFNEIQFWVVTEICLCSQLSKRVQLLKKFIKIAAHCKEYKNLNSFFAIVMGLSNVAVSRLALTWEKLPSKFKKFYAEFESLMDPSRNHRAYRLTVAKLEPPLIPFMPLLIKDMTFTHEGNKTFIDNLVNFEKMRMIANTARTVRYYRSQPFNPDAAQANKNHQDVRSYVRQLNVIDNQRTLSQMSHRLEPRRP

As for `Cn1cccc1/C=C1/C(=O)NC(=O)N(Cc2ccc(F)cc2)C1=O`, the Potency result in assay [1], in assay [2] and in assay [3] was “inactive” in each case. In assay [4], the compound was classed as inactive.
In the case of `CCOC(=O)c1[nH]c2ccc(OC)cc2c1C(SCC(=O)O)c1ccc(C(F)(F)F)cc1` (stereo unspecified), the Potency result in assay [1] is “inactive”. Moreover, the activation in assay [2] is 2.9% [at 17.1 µM, percent relative to cAMP agonist control]. For the same compound, the activity change, negative = inhibition in assay [3] was -9.73% [at 12.7 µM]; in assay [4], -0.779% [at 30.8 µM].
For the compound `CCCCN1C(=O)/C(=C/c2ccc(N(C)C)cc2)C(=O)N(Cc2ccco2)C1=O`, the Potency result in assay [1] is “inactive”. For the same compound, in assay [2], the activation was 15.2% [at 17.1 µM, percent relative to cAMP agonist control]. Besides, the activity change, negative = inhibition was 35.5% [at 12.7 µM] in assay [3] and 25.6% [at 30.8 µM] in assay [4].
With `CCCCN1C(=O)/C(=C\c2ccco2)C(=O)N(CCc2ccccc2)C1=O`, the Potency result in assay [1], in assay [2], in assay [3] and in assay [5] was “inactive” in each case. Besides, in assay [4], the call was inactive.
Consider `COc1ccc(CN2C(=O)NC(=O)/C(=C\c3ccco3)C2=O)cc1`, for which the Potency result in assay [1], in assay [2] and in assay [3] was “inactive” each time. Moreover, the result in assay [4] was inactive.
Turning to `Cc1cc(OC(C)C(=O)N[C@H](C(=O)O)c2ccccc2)c2c3c(c(=O)oc2c1)CCC3` (stereo partly specified), the Potency result in assay [1], in assay [2] and in assay [5] was “inactive” throughout. In assay [3], the Potency is 42.6 µM (active). The compound was classed as inactive in assay [4].
Take `Nc1c2c(nc3sc4c(c13)CCCC4)CCCC2`: the Potency entry in assay [1] was “inactive”. In addition, the activation is 3.84% [at 17.1 µM, percent relative to cAMP agonist control] in assay [2] and 3.23% [at 30.8 µM] in assay [5]. Moreover, the activity change, negative = inhibition in assay [3] is -3.15% [at 12.7 µM]; in assay [4], 4.03% [at 30.8 µM].
For `CC(=O)C1C2c3ccccc3O[C@@]1(C)N=c1s/c(=C/c3ccoc3)c(=O)n12` (stereo partly specified), the Potency result in assay [1], in assay [2] and in assay [3] was “inactive” in each case. Besides, the compound was classed as inactive in assay [4].
`Cc1c(NS(=O)(=O)c2ccccc2)ccc([N+](=O)[O-])c1Cl`: the Potency result in assay [1], in assay [2] and in assay [3] was “inactive” in each case. The call in assay [4] was inactive.
Turning to `Cn1cccc1/C=C1\C(=O)NC(=O)N(Cc2ccccc2Cl)C1=O`, the Potency result in assay [1], in assay [2] and in assay [3] was “inactive” each time. Besides, the result in assay [4] was inactive.
With `COc1cc(-n2c(=S)[nH]c3ccc(C)cc3c2=O)c(Cl)cc1Cl`, the Potency result in assay [1] was “inactive”. Moreover, the activation in assay [2] was 8.75% [at 17.1 µM, percent relative to cAMP agonist control]; in assay [5] it was 24.2% [at 30.8 µM]. The activity change, negative = inhibition in assay [3] was -17.7% [at 12.7 µM]; in assay [4], -20.5% [at 30.8 µM].
Take `N/C(=N\N=C/c1ccc(-c2ccc(O)c(C(=O)O)c2)o1)N[N+](=O)[O-]`: the Potency entry in assay [1] and in assay [2] was “inactive” in each case. Besides, the outcome in assay [4] was inactive.
